Experimental data reported in PubChem BioAssay AID1159580 (chemical genetic matrix, 2015).
In all, about 5,500 compounds went through this assay and about 2,000 (36%) were called active. Not shown: some 18% with an inconclusive outcome. Cut-off read from the data, not from the text of the source: active = normalized growth mostly below about 0.91 (no sharp cut-off); inconclusive = no clear call, values can overlap the other calls; inactive = mostly above about 0.92. The list shows a part of the results.

Experiment: chemical genetic growth profiling, strain panel (AID 1159580);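 note: tested at 20 µM; growth read once vehicle control cultures reached saturation at 30 °C; 1 = growth at the plate median or of vehicle wells; lower values mean less growth of the strain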
Conditions: growth OD
[1] = S. cerevisiae deletion strains, locus YAL013W, strain DEP1, hits give low values
[2] = S. cerevisiae deletion strains, locus YBR229C, strain ROT2, hits give low values
[3] = S. cerevisiae deletion strains, locus YDL101C, strain DUN1, hits give low values
[4] = S. cerevisiae deletion strains, locus YEL061C, strain CIN8, hits give low values
[5] = S. cerevisiae deletion strains, locus YGR078C, strain PAC10, hits give low values
[6] = S. cerevisiae deletion strains, locus YHR030C, strain SLT2, hits give low values
[7] = S. cerevisiae deletion strains, locus YHR087W, strain rtc3, hits give low values
[8] = S. cerevisiae deletion strains, locus YJR043C, strain POL32, hits give low values
[9] = S. cerevisiae deletion strains, locus YJR075W, strain HOC1, hits give low values
[10] = S. cerevisiae deletion strains, locus YKL190W, strain CNB1, hits give low values
[11] = S. cerevisiae deletion strains, locus YLR039C, strain RIC1, hits give low values
[12] = S. cerevisiae deletion strains, locus YLR058C, strain SHM2 (second series), hits give low values
[13] = S. cerevisiae deletion strains, locus YLR085C, strain ARP6, hits give low values
[14] = S. cerevisiae deletion strains, locus YLR262C, strain YPT6, hits give low values
[15] = S. cerevisiae deletion strains, locus YML094W, strain GIM5, hits give low values
[16] = S. cerevisiae deletion strains, locus YMR219W, strain ESC1, hits give low values
[17] = S. cerevisiae deletion strains, locus YNL153C, strain GIM3, hits give low values
[18] = S. cerevisiae deletion strains, locus YNL298W, strain CLA4 (second series), hits give low values
[19] = S. cerevisiae deletion strains, locus YNL322C, strain KRE1, hits give low values
[20] = S. cerevisiae deletion strains, locus YNR030W, strain Alg12, hits give low values
[21] = S. cerevisiae deletion strains, locus YPL055C, strain LGE1, hits give low values
[22] = S. cerevisiae deletion strains, locus YPL241C, strain CIN2, hits give low values
[23] = S. cerevisiae deletion strains, locus YPR135W, strain CTF4, hits give low values
[24] = S. cerevisiae deletion strains, locus YDR150W, strain NUM1, hits give low values
[25] = S. cerevisiae deletion strains, locus YGR229C, strain SMI1, hits give low values
[26] = S. cerevisiae deletion strains, locus YMR263W, strain SAP30, hits give low values

Measured: normalized growth

O=C1ON=C(c2ccccc2)/C1=C/c1ccc(Cl)cc1
inactive: [14] 0.834
active: [1] 0.174 | [2] 0.145 | [3] 0.203 | S. cerevisiae deletion strains, locus YDL134C, strain PPH21, hits give low values 0.77 | [4] 0.637 | [5] 0.138 | [6] 0.16 | [7] 0.172 | [8] 0.198 | [9] 0.129 | [10] 0.523 | [11] 0.782 | [12] 0.311 | [13] 0.297 | [15] 0.584 | [16] 0.172 | [17] 0.105 | [18] 0.481 | [19] 0.472 | [20] 0.462 | [21] 0.11 | [22] 0.331 | [23] 0.294

O=C1ON=C(CSc2ccccc2)/C1=C/c1ccc(Cl)cc1
active: [1] 0.0593 | [2] 0.0605 | [3] 0.0787 | [24] 0.0599 | [4] 0.215 | [5] 0.0528 | [25] 0.522 | [6] 0.0755 | [7] 0.0592 | [8] 0.0516 | [9] 0.0832 | [10] 0.201 | [11] 0.283 | [12] 0.0598 | [13] 0.0742 | [14] 0.324 | [15] 0.343 | [16] 0.0677 | [26] 0.0516 | [17] 0.0589 | [18] 0.155 | [19] 0.0609 | [20] 0.101 | [21] 0.0724 | [22] 0.0913 | [23] 0.161 | S. cerevisiae strains, strain wild type, hits give low values 0.337

CC(=O)[C@]1(O)Cc2c(O)c3c(c(O)c2[C@@H](O[C@H]2C[C@H](N)[C@H](O)[C@H](C)O2)C1)C(=O)c1ccccc1C3=O
active: S. cerevisiae deletion strains, locus YAL040C, strain CLN3, hits give low values 0.208 | S. cerevisiae deletion strains, locus YCL061C, strain MRC1 (second series), hits give low values 0.0781 | [24] 0.0885 | S. cerevisiae deletion strains, locus YDR363W, strain ESC2, hits give low values 0.478 | S. cerevisiae deletion strains, locus YER002W, strain NOP16, hits give low values 0.193 | [25] 0.0661 | [9] 0.0942 | [26] 0.785 | S. cerevisiae deletion strains, locus YNL128W, strain TEP1, hits give low values 0.18 | [17] 0.59 | S. cerevisiae deletion strains, locus YNL175C, strain NOP13, hits give low values 0.178 | S. cerevisiae deletion strains, locus YNL197C, strain WHI3, hits give low values 0.183 | S. cerevisiae deletion strains, locus YNL224C, strain SQS1, hits give low values 0.165 | S. cerevisiae deletion strains, locus YOR083W, strain WHI5 (second series), hits give low values 0.178 | [21] 0.0958 | [22] 0.0639

COc1cccc2c1C(=O)c1c(O)c3c(c(O)c1C2=O)C[C@@](O)(C(=O)CO)C[C@@H]3O[C@H]1C[C@H](N)[C@@H](O)[C@H](C)O1
inactive: S. cerevisiae deletion strains, locus YBR171W, strain sec66, hits give low values 0.985 | S. cerevisiae deletion strains, locus YBR279W, strain paf1, hits give low values 0.958 | S. cerevisiae deletion strains, locus YCL069W, strain vba3, hits give low values 0.965 | S. cerevisiae deletion strains, locus YCR088W, strain abp1, hits give low values 0.953 | S. cerevisiae deletion strains, locus YDL005C, strain med2, hits give low values 0.951 | S. cerevisiae deletion strains, locus YDL040C, strain nat1, hits give low values 0.947 | S. cerevisiae deletion strains, locus YDR001C, strain nth1, hits give low values 0.937 | S. cerevisiae deletion strains, locus YDR195W, strain ref2 1.09 | S. cerevisiae deletion strains, locus YDR335W, strain msn5, hits give low values 0.928 | S. cerevisiae deletion strains, locus YDR392W, strain spt3, hits give low values 0.906 | S. cerevisiae deletion strains, locus YEL003W, strain gim4, hits give low values 0.955 | S. cerevisiae deletion strains, locus YEL037C, strain rad23, hits give low values 0.991 | S. cerevisiae deletion strains, locus YEL061C, strain CIN8 (second series), hits give low values 0.982 | S. cerevisiae deletion strains, locus YER111C, strain swi4, hits give low values 0.988 | S. cerevisiae deletion strains, locus YGL167C, strain pmr1, hits give low values 0.969 | S. cerevisiae deletion strains, locus YGL173C, strain kem1, hits give low values 0.997 | [6] 1.01 | S. cerevisiae deletion strains, locus YHR079C, strain IRE1, hits give low values 0.994 | S. cerevisiae deletion strains, locus YJL095W, strain BCK1, hits give low values 0.958 | S. cerevisiae deletion strains, locus YJL154C, strain vps35, hits give low values 0.952 | S. cerevisiae deletion strains, locus YJL187C, strain SWE1, hits give low values 0.93 | S. cerevisiae deletion strains, locus YJR066W, strain TOR1, hits give low values 0.948 | S. cerevisiae deletion strains, locus YKR026C, strain gcn3, hits give low values 0.926 | S. cerevisiae deletion strains, locus YKR091W, strain srl3, hits give low values 0.943 | S. cerevisiae deletion strains, locus YLR113W, strain HOG1, hits give low values 0.91 | S. cerevisiae deletion strains, locus YLR370C, strain arc18, hits give low values 0.96 | S. cerevisiae deletion strains, locus YLR384C, strain iki3, hits give low values 0.977 | S. cerevisiae deletion strains, locus YMR129W, hits give low values 0.963 | S. cerevisiae deletion strains, locus YMR231W, strain pep5, hits give low values 0.967 | S. cerevisiae deletion strains, locus YNL183C, strain NPR1, hits give low values 0.935 | S. cerevisiae deletion strains, locus YNL322C, strain KRE1 (second series), hits give low values 0.943 | S. cerevisiae deletion strains, locus YNR049C, strain mso1, hits give low values 0.937 | S. cerevisiae deletion strains, locus YOR231W, strain MKK1, hits give low values 0.997 | S. cerevisiae deletion strains, locus YPL256C, strain CLN2, hits give low values 0.981
active: S. cerevisiae deletion strains, locus YAL021C, strain ccr4, hits give low values 0.648 | S. cerevisiae deletion strains, locus YAL026C, strain drs2, hits give low values 0.894 | S. cerevisiae deletion strains, locus YAL030W, strain snc1, hits give low values 0.891 | S. cerevisiae deletion strains, locus YBL061C, strain skt5, hits give low values 0.888 | S. cerevisiae deletion strains, locus YBR009C, strain hhf1, hits give low values 0.552 | S. cerevisiae deletion strains, locus YBR023C, strain chs3, hits give low values 0.894 | S. cerevisiae deletion strains, locus YBR231C, strain swc5, hits give low values 0.692 | S. cerevisiae deletion strains, locus YCL011C, strain gbp2, hits give low values 0.845 | S. cerevisiae deletion strains, locus YCL016C, strain dcc1, hits give low values 0.753 | S. cerevisiae deletion strains, locus YCL061C, strain MRC1, hits give low values 0.897 | S. cerevisiae deletion strains, locus YDR069C, strain doa4, hits give low values 0.848 | S. cerevisiae deletion strains, locus YDR137W, strain rgp1, hits give low values 0.846 | S. cerevisiae deletion strains, locus YDR159W, strain sac3, hits give low values 0.501 | S. cerevisiae deletion strains, locus YDR297W, strain sur2, hits give low values 0.906 | S. cerevisiae deletion strains, locus YDR334W, strain swr1, hits give low values 0.78 | S. cerevisiae deletion strains, locus YER015W, strain faa2, hits give low values 0.801 | S. cerevisiae deletion strains, locus YER016W, strain bim1, hits give low values 0.862 | S. cerevisiae deletion strains, locus YER155C, strain BEM2 (second series), hits give low values 0.595 | S. cerevisiae deletion strains, locus YFR010W, strain ubp6, hits give low values 0.867 | S. cerevisiae deletion strains, locus YGL227W, strain vid30, hits give low values 0.889 | S. cerevisiae deletion strains, locus YGL240W, strain doc1, hits give low values 0.488 | S. cerevisiae deletion strains, locus YGL253W, strain hxk2, hits give low values 0.576 | S. cerevisiae deletion strains, locus YHR013C, strain ard1, hits give low values 0.635 | S. cerevisiae deletion strains, locus YHR027C, strain rpn1, hits give low values 0.854 | S. cerevisiae deletion strains, locus YHR142W, strain chs7, hits give low values 0.84 | S. cerevisiae deletion strains, locus YJL092W, strain hpr5, hits give low values 0.855 | S. cerevisiae deletion strains, locus YJL095W, strain BCK1 (second series), hits give low values 0.913 | S. cerevisiae deletion strains, locus YJL115W, strain asf1, hits give low values 0.682 | S. cerevisiae deletion strains, locus YJL129C, strain trk1, hits give low values 0.337 | S. cerevisiae deletion strains, locus YJL164C, strain tpk1, hits give low values 0.737 | S. cerevisiae deletion strains, locus YJL166W, strain qcr8, hits give low values 0.59 | S. cerevisiae deletion strains, locus YKL160W, strain elf1, hits give low values 0.75 | S. cerevisiae deletion strains, locus YLL001W, strain dnm1, hits give low values 0.875 | S. cerevisiae deletion strains, locus YLL026W, hits give low values 0.851 | S. cerevisiae deletion strains, locus YLL041C, strain sdh2, hits give low values 0.918 | S. cerevisiae deletion strains, locus YLR027C, strain aat2, hits give low values 0.821 | S. cerevisiae deletion strains, locus YLR221C, strain rsa3, hits give low values 0.759 | S. cerevisiae deletion strains, locus YLR258W, strain gsy2, hits give low values 0.834 | S. cerevisiae deletion strains, locus YLR262C, strain YPT6 (second series), hits give low values 0.826 | S. cerevisiae deletion strains, locus YLR320W, strain mms22, hits give low values 0.312 | S. cerevisiae deletion strains, locus YLR342W, strain FKS1, hits give low values 0.873 | S. cerevisiae deletion strains, locus YLR357W, strain rsc2, hits give low values 0.785 | S. cerevisiae deletion strains, locus YML120C, strain ndi1, hits give low values 0.794 | S. cerevisiae deletion strains, locus YMR058W, strain fet3, hits give low values 0.806 | S. cerevisiae deletion strains, locus YMR125W, strain sto1, hits give low values 0.825 | S. cerevisiae deletion strains, locus YMR205C, strain PFK2, hits give low values 0.634 | S. cerevisiae deletion strains, locus YNL071W, strain lat1, hits give low values 0.689 | S. cerevisiae deletion strains, locus YNL209W, strain ssb2, hits give low values 0.899 | S. cerevisiae deletion strains, locus YNL248C, strain rpa49, hits give low values 0.177 | S. cerevisiae deletion strains, locus YOR001W, strain rrp6, hits give low values 0.875 | S. cerevisiae deletion strains, locus YOR070C, strain gyp1, hits give low values 0.863 | S. cerevisiae deletion strains, locus YOR080W, strain dia2, hits give low values 0.89 | S. cerevisiae deletion strains, locus YOR083W, strain WHI5, hits give low values 0.804 | S. cerevisiae deletion strains, locus YOR106W, strain vam3, hits give low values 0.682 | S. cerevisiae deletion strains, locus YOR265W, strain rbl2, hits give low values 0.879 | S. cerevisiae deletion strains, locus YOR270C, strain vph1, hits give low values 0.766 | S. cerevisiae deletion strains, locus YOR290C, strain snf2, hits give low values 0.78 | S. cerevisiae deletion strains, locus YPL051W, strain arl3, hits give low values 0.8 | S. cerevisiae deletion strains, locus YPL078C, strain atp4, hits give low values 0.785 | S. cerevisiae deletion strains, locus YPL106C, strain sse1, hits give low values 1.2 [resistant] | S. cerevisiae deletion strains, locus YPL240C, strain hsp82, hits give low values 0.926
